What was measured:
[1] = tested on: T1, CDC2L5
T1 construct: gene CDK13

[2] = tested on: CAMK1G
[3] = tested on: CAMK2D
[4] = tested on: CDK8
[5] = tested on: CDKL2
[6] = tested on: CAMKK1
[7] = tested on: CSF1R
[8] = tested on: CDK2
[9] = tested on: CSNK1G1
[10] = tested on: CIT
[11] = tested on: CLK3
[12] = tested on: T2, CDC2L1
T2 construct: gene CDK11B

[13] = tested on: CDK4
[14] = tested on: CDK9
[15] = tested on: CSK
[16] = tested on: CLK1
[17] = tested on: CSNK1E
[18] = tested on: CAMK2A
[19] = tested on: CSNK1D
[20] = tested on: CSNK1A1L
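Note: kd values determined as follow-up on hits from a single-replicate KINOMEscan panel screen.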

## CCn1c(-c2ccccn2)nc2cnccc21 [SB-736398]
[1]
  Kd: > 10 µM

## Cc1cc(-c2ccc3c(c2)CC[C@@H](N[C@@H](C)c2ccccc2)C3)cnc1N.Cl [GW412617]
[2]
  Kd: > 10 µM
[3]
  Kd: > 10 µM

## O=C(Nc1n[nH]c2cc(-c3cccc(F)c3F)ccc12)C1CC1 [SB-733894]
[2]
  Kd: > 10 µM
[4]
  Kd: > 10 µM
[5]
  Kd: 300 nM

## CC(C)(C)c1ccc(C(=O)Nc2cn3cc(Cl)ccc3n2)cc1
[6]
  Kd: > 10 µM

## CC(=O)Nc1nc2cnc(Nc3cc(NC(=O)c4cccc(CCC#N)c4)ccc3C)nc2s1
[7]
  Kd: > 10000 nM

## O=C(Nc1n[nH]c2nc(-c3nccs3)c(Br)cc12)C1CC1 [SB-742251]
[8]
  Kd: 350 nM
[5]
  Kd: 480 nM

## CSc1nn2c(=O)cc(N3CCOCC3)nc2n1Cc1cccc(C(F)(F)F)c1C [GSK2363608]
[9]
  Kd: > 10 µM

## O=C(Nc1ccccc1)Nc1cccc(Oc2ccc3nccn3n2)c1
[10]
  Kd: 1.1 nM
[7]
  Kd: 27 nM

## COc1cc2nccc(Nc3ccc(NC(=O)c4ccc(C)cc4)c(O)c3)c2cc1OC.Cl [GW440132]
[11]
  Kd: > 10 µM

## O=C(Nc1n[nH]c2nc(-c3nccs3)c(Br)cc12)C1CCCC1 [SB-742609]
[12]
  Kd: > 10 µM
[8]
  Kd: 280 nM
[13]
  Kd: 4.2 µM
[14]
  Kd: 2.5 µM
[5]
  Kd: 500 nM

## CS(=O)(=O)c1ccc(-c2nc3n(c2-c2ccncc2)CCC3)cc1 [SKF-105942]
[12]
  Kd: > 10 µM
[14]
  Kd: > 10 µM
[15]
  Kd: > 10 µM

## CN1C(=O)C(Nc2ccc(Cl)c(C(=O)O)c2)=C(c2ccc(Cl)cc2)C1=O [SB-404290]
[2]
  Kd: > 10 µM

## CC(C)(C)c1ccc(C(=O)Nc2cn3cc(-c4cccnc4)ccc3n2)cc1
[16]
  Kd: 280 nM
[17]
  Kd: 110 nM

## COc1ccc(Nc2nccc(NCCNC(=O)Nc3ccccc3F)n2)cc1 [GSK1379901]
[11]
  Kd: > 10 µM
[17]
  Kd: > 10000 nM

## CCCc1ccc(S(=O)(=O)NC2CCN(c3ccnc(Nc4ccc(F)cc4)n3)C2)cc1 (centres unmarked) [GSK1379715]
[1]
  Kd: > 10 µM

## Cn1ccc2ncnc(Oc3ccc(NC(=O)Nc4ccccc4)cc3)c21
[7]
  Kd: 82 nM

## Cc1c(Cn2ccn3c(=O)cc(N4CCOCC4)nc23)cccc1C(F)(F)F [GSK2289044]
[18]
  Kd: > 10 µM

## CN(C)CCN(C)C(=O)c1cc(-c2ccncc2)c(-c2ccc(Cl)c(O)c2)o1.Cl.Cl [SB-710397]
[19]
  Kd: 220 nM
[17]
  Kd: 410 nM

## Cc1ccc(NC(=O)Nc2cccc(Cl)c2)cc1-c1ccc(C(=O)Nc2ccncc2)cc1 [GSK1398468]
[10]
  Kd: 150 nM

## Cc1cccc(-c2nc(Nc3ccncc3)c3ccccc3n2)n1 [GW855857]
[10]
  Kd: 440 nM

## Cc1cccc(-c2nc(C)cc(Nc3ccncc3)n2)n1 [GSK257997]
[2]
  Kd: > 10 µM
[3]
  Kd: > 10 µM
[12]
  Kd: > 10 µM
[14]
  Kd: > 10 µM

## CCn1c(-c2cccnc2O)nc2cnccc21 [SB-736715]
[20]
  Kd: > 10 µM

## Cn1cncc1-c1ccc2ncnc(Nc3ccc(OCc4ccccc4)cc3)c2c1 [GW320571]
[11]
  Kd: > 10 µM
[17]
  Kd: > 10000 nM

Source: PMC5540273 (PLoS ONE, 2017)
